Source: PubChem BioAssay (NCI)
Compounds without any hit were thinned out: in the full panel of roughly 79,000, 15% have a hit. Active and inactive are the calls of the source. Rule as the data show it: active = growth inhibition above about 70%; inactive = the rest.

assay: NCI Yeast Anticancer Drug Screen. Data for the mec2-1 strain (AID 157); conditions: S. cerevisiae mec2-1 strain, at 50.0 µM, active compounds read high
Protocol: Growth inhibition of yeast strains with defined genetic alterations is measured as a screen for potential anti-cancer activity. Selected strains with alterations in DNA damage repair or cell cycle control were exposed to compounds and growth inhibition was measured relative to vehicle treated controls. The strain used in this assay is mec2-1

Structure (SMILES)	growth inhibition
C/C=C/C(=O)OCCOc1ccccc1-c1ccccc1	16.3% (inactive)
CC(=O)Oc1cc(C)c(OC(C)=O)c(C)c1C	-27.4% (inactive)
CCOP(=O)(OCC)/C(C#N)=C/c1cnc(-c2ccccc2)[nH]1	-4.85% (inactive)
CCCCCCCCC(C)(C)O	-3.55% (inactive)
Nc1cccc(N2N=C(C(=O)O)CC2=O)c1	-19.8% (inactive)
CC(C)(C)OC(=O)NCCc1ccc(N)cc1	-5.55% (inactive)
CN(NC(=O)c1ccccc1)C(=O)c1ccccc1	7.4% (inactive)
COc1cc(NC(C)CCCN)c2nccc(C)c2c1 (stereo not given)	12.2% (inactive)
COC(=O)[C@]1(C)CCC[C@]2(C)c3ccc(C(C)=O)cc3C(=O)C[C@@H]12	-10.8% (inactive)
COc1ccc(CCN=Cc2ccc(Cl)cc2)cc1OC	-28.4% (inactive)
O=C(CCC(=O)OCCCl)OCCCl	-18.9% (inactive)
COc1cc(C(O)C(CO)Oc2c(OC)cc(C3OCC4C(c5cc(OC)c(O)c(OC)c5)OCC34)cc2OC)ccc1O (stereo not given)	1.4% (inactive)
Cc1cccc(C)c1/[N+]([O-])=C/c1cccc([N+](=O)[O-])c1	-31.1% (inactive)
CSC1(SC)CCCCCCCCCCC1	-17.2% (inactive)
CC(O)CCNC(c1ccccc1)C(O)c1ccccc1 (stereo not given)	-6.95% (inactive)
CC(=O)Nc1ccc(F)c([N+](=O)[O-])c1	-19.6% (inactive)
COC(=O)[C@]1(C)CCCn2c(=O)n(-c3ccccc3)c(=O)n21	11.3% (inactive)
CC1CNC(=S)O1 (stereo not given)	-15.5% (inactive)
COc1cc(-c2ccccc2)c(OC)cc1CCl	2.95% (inactive)
COc1ccccc1/C=N\NC(C)=O	6.05% (inactive)

Structure (SMILES)	growth inhibition
Cc1cccc(NC(=O)CSc2nnc(Cc3ccccc3)o2)c1	-16.3% (inactive)
Cc1ccc(C(=O)OCc2ccccc2CN2CCCCC2)cc1	-8.35% (inactive)
O=c1ccn2c(n1)OC1CC2OC1COC(c1ccccc1)(c1ccccc1)c1ccccc1 (stereo not given)	4.15% (inactive)
Oc1ccc2ccccc2c1C(c1ccccc1)N1CCOCC1 (stereo not given)	-11% (inactive)
CC1(C)Cc2ccccc2C(C)(Cl)C(=O)N1 (stereo not given)	0.3% (inactive)
O=C(NCCO)c1ccc(Cl)cc1	-26.3% (inactive)
Cc1nc2ccc(Cl)c(Cl)c2s1	-16.3% (inactive)
Cc1nc(C)c(N2CCN(Cc3ccccc3)CC2)c(=O)[nH]1	2.5% (inactive)
CC(=O)CCCCO	-2.5% (inactive)
CSc1nc(=S)c2[nH]c(=S)[nH]c2[nH]1	11.4% (inactive)
C=CCN1C(=O)c2ccccc2C1=O	-3.2% (inactive)
NC1=NC(c2ccccc2)N=C(Nc2ccccc2)N1 (stereo not given)	1.4% (inactive)
Cc1cc2ncn(C3OC(CO)C(O)C3O)c2cc1C (stereo not given)	8.35% (inactive)
CCn1c(=O)c(C#N)c2n(CC)c3cc(C)c(C)cc3n2c1=O	-2.9% (inactive)
CCOC(=O)N1C(c2ccccc2)N(c2ccccc2)C(c2ccccc2)N1C(=O)OCC (stereo not given)	4.65% (inactive)
COCn1cnc2c(F)ncnc21	-1.4% (inactive)
OCC1OC(n2ncc3c(Nc4ccccc4)ncnc32)C(O)C1O (stereo not given)	18.3% (inactive)
N#CC(C(=O)C(=O)Nc1cccc(C(F)(F)F)c1)c1c(Cl)cccc1Cl (stereo not given)	11.6% (inactive)
N#CC(/C(CCCC(=O)Nc1cccc([N+](=O)[O-])c1)=N/NC(=O)c1cc2ccccc2cc1O)c1ccccc1 (stereo not given)	41.4% (inactive)
Cc1ccc(S(=O)(=O)n2ccnc2)cc1	-21.9% (inactive)
